Source: PubChem BioAssay (NCI)
Compounds without any hit were thinned out: in the full panel of roughly 83,000, 20% have a hit.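 Treatment: one concentration, 48 hours, 96-well format. Scoring: percent growth, with anything below 10 considered active.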 A number with no mark means an inactive call. Calls of active or inactive are those of the source.

System: NCI-H460 lung
Experiment: NCI-60 one-dose screen, 48 h (100 = growth as untreated, 0 = no growth, -100 = all killed)
Settings: 10 µM unless noted

Q: How did the growth turn out when `COc1ccc(C(=O)NC(=O)Nc2ccc3c(c2)NC(=O)/C3=C\c2[nH]c(C)c(CCC(=O)O)c2C)c(F)c1` was run?
A: 17.1%

Q: `Cn1c(I)c(C#C[Si](C)(C)C)c(=O)[nH]c1=O` was tested. Which growth did it give?
A: 104%

Q: `COC(=O)c1oc2c(C(C)=O)c(OCCCN(C)C)ccc2c1C` was tested. Which growth did it give?
A: 118%

Q: With `CC(C)NCC(O)COc1ccc(CC(N)=O)cc1` (centres undefined) as the molecule, how does the growth read?
A: 109%

Q: `O=C(NCCNc1nccc(-c2c(-c3cccc(O)c3)nc3sccn23)n1)Nc1cccc(C(F)(F)F)c1` was tested. Which growth did it give?
A: 80.1%

Q: With `CNCCCOc1c(Br)cc(CCNC(=O)/C(Cc2ccc(OC)c(Br)c2)=N/O)cc1Br` as the molecule, how does the growth read?
A: 15.8%

Q: `COc1cccc(-c2nc3sccn3c2-c2ccnc(NCCNC(=O)c3ccccc3)n2)c1` was tested. Which growth did it give?
A: 84.9%

Q: For `O=C(N/N=C1\SCC(=O)N1c1ccccc1)c1cc(-c2cc3ccccc3o2)nn1-c1ccccc1`, which growth is on record?
A: 121%

Q: For `Cc1ccc2c(c1)Nc1ccc(C)cc1C2(C)C`, which growth is on record?
A: 109%

Q: How did the growth turn out when `COc1cc(NC(C)CCCN2C(=O)c3ccccc3C2=O)c2nccc(C)c2c1OC` (centres undefined) was run?
A: 108%

Q: How did the growth turn out when `NCC(=O)NS(=O)(=O)OC[C@H]1O[C@@H](n2cnc3c(N)ncnc32)[C@H](O)[C@@H]1O` was run?
A: 3.35% (active)

Q: How did the growth turn out when `CCN(CC)CC(=O)Nc1c(C)cccc1C` was run?
A: 112%

Q: Which growth does the source give for `Nc1ncnc2c1c(-c1ccc(Oc3ccccc3)cc1)nn2C[C@@H]1SSC[C@H]1O` here?
A: 3.61% (active)

Q: For `COc1cc(/C=C\c2cc(/C=C\c3ccc(O)c(OC)c3)n(C(=O)CNc3ccccc3OC)n2)ccc1O`, which growth is on record?
A: 81.6%

Q: How did the growth turn out when `O=C1OC(N(Cc2ccc(Cl)cc2)c2ccccc2)c2ccccc21` (centres undefined) was run?
A: 111%

Q: With `CN(C)CC/C=C1\c2ccccc2Sc2ccc(Cl)cc21` as the molecule, how does the growth read?
A: 77.2%

Q: For `O=C(Nc1cccc(-n2ccc3c(NC(=O)c4ccccc4)nccc32)c1)Nc1cc(C(F)(F)F)cc(C(F)(F)F)c1`, which growth is on record?
A: 2.99% (active)

Q: How did the growth turn out when `CCCCC(=O)Nc1nc2ccc(SCCC)cc2s1` was run?
A: 32%

Q: For `CCN(CC)c1ccc(C2CC(c3cc(OC)c(OC)c(OC)c3)=NN2)cc1` (centres undefined), which growth is on record?
A: 2.68% (active)

Q: Which growth does the source give for `c1ccc2nc(Cn3cc[n+](Cc4ccc5ccccc5n4)c3)ccc2c1` here?
A: 77.7%

Q: For `Clc1ccc(OCc2nc(-c3ccccc3)n[nH]2)c(Cl)c1`, which growth is on record?
A: 99.3%

Q: For `CC(C)CNCC(=O)Nc1ccc(Cc2ccc(NC(=O)CNCC(C)C)cc2)cc1`, which growth is on record?
A: 43.1%

Q: `O=C(O)c1ccc(-n2cc(/C=N/Nc3ccc(F)cc3)c(-c3cccc(C(F)(F)F)c3)n2)cc1` was tested. Which growth did it give?
A: 81.6%

Q: With `CCCCCCCCCCCCCCCCCCNCc1ccc(Cl)cc1` as the molecule, how does the growth read?
A: -71.6% (active)

Q: For `COc1ccc(CCNC=O)cc1OC`, which growth is on record?
A: 102%

Q: With `O=C(COc1ccc(Cl)cc1Cl)N1N=C(c2ccc(Cl)cc2Cl)CC1(O)c1cc(F)c(Cl)cc1Cl` (centres undefined) as the molecule, how does the growth read?
A: 107%

Q: `Cc1nccc2c3ccc(OCc4cn(Cc5ccc(Br)cc5)nn4)cc3n(CCCc3ccccc3)c12` was tested. Which growth did it give?
A: 89.5%

Q: How did the growth turn out when `COc1ccc(-c2c(C#N)cnc(N)c2-c2nc3cc(C)c(C)cc3[nH]2)cc1` was run?
A: 36%

Q: `O=c1c2ccccc2[nH]n1Cc1ccc2c(c1)OCO2` was tested. Which growth did it give?
A: 0.543% (active)

Q: Which growth does the source give for `COc1cc(Nc2ncccc2C(=O)Nc2nc3ccc(F)cc3s2)cc(OC)c1OC` here?
A: 74.1%

Q: How did the growth turn out when `Cc1ccc(Cn2cc(COc3ccc4c5ccnc(C)c5n(CCCc5ccccc5)c4c3)nn2)cc1` was run?
A: 103%

Q: `O=C(Nc1ccc(-n2ccc3c(NC(=O)c4ccccc4)ncnc32)cc1)Nc1ccc(Cl)c(C(F)(F)F)c1` was tested. Which growth did it give?
A: -62.2% (active)

Q: Which growth does the source give for `CCCCOc1c(N)cc(Cl)cc1C(=O)OCCN(CC)CC` here?
A: 108%

Q: With `CC(Cl)(CCl)CS(=O)(=O)c1ccc(Cl)cc1` (centres undefined) as the molecule, how does the growth read?
A: 107%

Q: For `CCc1c(C)c2cc3c(c(C)c2oc1=O)OCC(=O)N3`, which growth is on record?
A: 43.2%

Q: `Cc1ccc(NC(=O)CN2CCOCC2)cc1Cl` was tested. Which growth did it give?
A: 100%

Q: How did the growth turn out when `CC1(C)CC(=O)C2=C(C1)OC1=C(C(=O)CC(C)(C)C1)C2c1ccc(OCc2cn(-c3ccc(F)cc3F)nn2)cc1` was run?
A: 100%

Q: `COc1cccc(-c2nc3sccn3c2-c2ccnc(NCCNC(=O)Nc3cccc(C(F)(F)F)c3)n2)c1` was tested. Which growth did it give?
A: 45.1%

Q: `CN(C)c1ccc(/C=N/N=C(N)N)cc1` was tested. Which growth did it give?
A: 83.2%
